# Some of the results follow. The true hit rate is not given.
# Biological target: furin, P09958
# Assay: furin cleavage Z-score vs untreated control; higher = more cleavage, active = 3.5 or more, inactive = 1 or less, 8 variable residues between constant flanks
# How it was run: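 Peptides 8 residues long, fused to a cDNA oligonucleotide, were fixed to magnetic beads by the N-terminus and exposed to purified furin. The 0.01 ml reactions contained 50 mM HEPES pH 7.5 with CaCl2 and NaCl at 1:10 enzyme:substrate and ran 7.5, 15 or 30 min. For the cleavage Z-score, log counts of sequenced released DNA were compared with furin-free reactions, lowess-adjusted and scaled by median absolute deviation.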
# furin, P09958, sequence (P09958 whole entry): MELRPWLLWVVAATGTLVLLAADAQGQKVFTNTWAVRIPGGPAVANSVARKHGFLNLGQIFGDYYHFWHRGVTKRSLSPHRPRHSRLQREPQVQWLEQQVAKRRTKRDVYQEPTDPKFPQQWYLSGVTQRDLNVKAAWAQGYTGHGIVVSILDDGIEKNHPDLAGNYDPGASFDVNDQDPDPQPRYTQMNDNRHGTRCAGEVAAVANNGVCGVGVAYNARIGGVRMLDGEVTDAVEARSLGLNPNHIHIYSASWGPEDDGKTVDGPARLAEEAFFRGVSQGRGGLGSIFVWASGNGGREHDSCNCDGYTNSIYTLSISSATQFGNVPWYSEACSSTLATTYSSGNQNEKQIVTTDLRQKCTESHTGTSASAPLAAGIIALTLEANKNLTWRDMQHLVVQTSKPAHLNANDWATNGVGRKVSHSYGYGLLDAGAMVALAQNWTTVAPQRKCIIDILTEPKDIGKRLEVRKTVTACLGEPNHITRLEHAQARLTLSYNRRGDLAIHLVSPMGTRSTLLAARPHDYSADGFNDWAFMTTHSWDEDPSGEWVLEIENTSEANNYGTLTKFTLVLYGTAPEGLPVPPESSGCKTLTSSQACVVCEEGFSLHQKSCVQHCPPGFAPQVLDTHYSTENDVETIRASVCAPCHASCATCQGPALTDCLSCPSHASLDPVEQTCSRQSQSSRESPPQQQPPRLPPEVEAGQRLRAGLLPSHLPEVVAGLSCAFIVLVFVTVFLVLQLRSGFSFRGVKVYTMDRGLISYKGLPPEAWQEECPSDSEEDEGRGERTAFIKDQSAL
Sequence,furin cleavage Z-score (7.5 min),furin cleavage Z-score (15 min),furin cleavage Z-score (30 min)
CACYIKARAAAGNASASA [HC1518],-1.15 (inactive),-2.21 (inactive),-1.87 (inactive)
CALETTMRSPAGNASASA [HC761],-0.168 (inactive),-1 (inactive),-1.96 (inactive)
CACDECHSTDAGNASASA [HC818],0.0668 (inactive),-0.316 (inactive),-1.36 (inactive)
CAVVCCSMSSAGNASASA [HC2097],-1.16 (inactive),-0.774 (inactive),-1.81 (inactive)
CASLDPTFTIAGNASASA [HC893],-1.06 (inactive),-1.75 (inactive),-1.02 (inactive)
CAQLRRTTRSAGNASASA [FS-285],7.33 (active),6.26 (active),6.25 (active)
CASPARETRSAGNASASA [FS-627],5.25 (active),8.43 (active),6.33 (active)
CASPLRQNRSAGNASASA [FS-299],0.752 (inactive),0.557 (inactive),0.444 (inactive)
CAMDARTDRSAGNASASA [FS-1375],1.8,-1.12 (inactive),0.78 (inactive)
CAEYVTSTWVAGNASASA [HC2169],0.357 (inactive),0.186 (inactive),-1.53 (inactive)
CAAGAAIGSVAGNASASA [HC1078],-1.21 (inactive),0.457 (inactive),-0.822 (inactive)
CAEVVTSHWVAGNASASA [HC2215],-1.58 (inactive),-0.204 (inactive),0.171 (inactive)
CAVRARLLARAGNASASA [HC1624],-2.8 (inactive),-0.431 (inactive),-0.318 (inactive)
CAAAGRRLARAGNASASA [HC1253],4.08 (active),4.81 (active),4.86 (active)
CADPTTPLARAGNASASA [HC1564],-0.242 (inactive),-3 (inactive),-1.34 (inactive)
CAVDCCSMSYAGNASASA [HC2011],0.752 (inactive),-0.617 (inactive),0.379 (inactive)
CALAERRVRIAGNASASA [FS-265],0.222 (inactive),0.166 (inactive),-2.18 (inactive)
CALILRSKRYAGNASASA [FS-1024],9.69 (active),10.5 (active),10.3 (active)

Sequence,furin cleavage Z-score (7.5 min),furin cleavage Z-score (15 min),furin cleavage Z-score (30 min)
CAMHIRRKRIAGNASASA [FS-1235],8.17 (active),9.27 (active),7.92 (active)
CARCRRNKRIAGNASASA [FS-1649],4.5 (active),6.14 (active),4.22 (active)
CAFKNRSCRIAGNASASA [FS-768],-0.201 (inactive),0.864 (inactive),0.865 (inactive)
CAARIRVKRYAGNASASA [FS-8],8.19 (active),7 (active),8.58 (active)
CADFDSVIDCAGNASASA [HC884],-0.725 (inactive),-1.64 (inactive),-0.179 (inactive)
CAEVYCHRPSAGNASASA [HC2349],-0.918 (inactive),0.00682 (inactive),-0.904 (inactive)
CAAEECSQHLAGNASASA [HC1663],0.467 (inactive),0.000249 (inactive),1.4
CAAICGKYLFAGNASASA [HC1630],1.25,-1.22 (inactive),-0.719 (inactive)
CANFISGIQYAGNASASA [HC1044],-0.934 (inactive),-0.739 (inactive),-0.721 (inactive)
CASRHRVTRYAGNASASA [FS-1489],9.37 (active),11.3 (active),10.7 (active)
CAAICRRKRYAGNASASA [FS-396],11.5 (active),13.2 (active),11.3 (active)
CASRGENCGYAGNASASA [HC1505],1.28,-1.03 (inactive),-0.54 (inactive)
CAANVRRKRYAGNASASA [FS-643],12.5 (active),13.8 (active),11.3 (active)
CALTHPVTKYAGNASASA [HC979],-1.06 (inactive),1.08,1.75
CANHVSPTHYAGNASASA [HC1124],-0.962 (inactive),0.0646 (inactive),-0.575 (inactive)
CAFHIRRKRYAGNASASA [FU9],11 (active),12.5 (active),11.3 (active)
CAFHIRRKRYAGNASASA [FS-651],11.7 (active),12.5 (active),10.9 (active)

# From the supplement of paper PMC3545927
